Screening data as filed in PubChem.
This excerpt belongs to a sample that is enriched for hits.
Pf apPOL block: Pf-apPOL inhibitors, biochemical, fluorescence; Recombinant Pf-apPOL, molecular beacon fluorescence, 1.5 h; 0.25% of 210,000 active; AID 1794808, 2022; Plasmodium falciparum apicoplast DNA polymerase (apPOL); inhibition, % at 10 µM
mHTT-CaM PPI inh: mutant huntingtin-calmodulin interaction inhibitors – biochemical, AlphaScreen, primary screen; P42858; AID 1671202, 2021; inhibition, % at 15 µM; 3.6% of 190,000 active; AlphaScreen His-mHTT/GST-CaM binding, luminescence;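 note: 0% = both proteins with DMSO and 100% = one protein alone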
Active calls of the source: *; i = inactive; . = no result given. Cut-off read from the data, not from the text of the source: active = inhibition above about 50%; inactive = the rest.

SMILES	Pf apPOL block	mHTT-CaM PPI inh
COc1ccccc1C(NC(C)=O)c1cc([N+](=O)[O-])c2cccnc2c1O (centres undefined)	-5.7	100.0*
CN(C)CCC(c1ccc(Cl)cc1)c1ccccn1 (centres undefined)	-8.0	.
CCCC1=C/C(=C\c2ccc(-c3ccccc3)o2)C(=O)O1	-3.8	50.0*
COc1ccc(-c2cnoc2-c2ccc(OC)cc2)cc1	-7.2	-54.0
C=CCOc1ccccc1CNc1cc(OC)ccc1OC	12.4	66.8*
CCC(NS(=O)(=O)c1ccc(Cl)c([N+](=O)[O-])c1)C12CC3CC(CC(C3)C1)C2 (centres undefined)	-4.2	99.0*
COc1cc(C2CC(=O)Oc3ccc(C(C)(C)C)cc32)cc(OC)c1OC (centres undefined)	-1.0	29.8
COc1cc(/C=C2\SC(=N)N(c3ccc(F)cc3)C2=O)ccc1O	4.4	9.0
CCn1ccc(C(=O)N2CCC3(C2)NCc2ccccc2NC3=NC2CCCC2)n1 (centres undefined)	-3.0	22.8
O=C(COc1ccccc1)N1N=C(c2ccc(Br)cc2)CC1(O)C(F)(F)F (centres undefined)	-4.4	28.0
Cc1nc2c(C(=O)NC3CCCC3)cnn2c(C)c1Cc1c(F)cccc1Cl	-6.5	-6.0
Cc1ccc(C2CC(c3ccc(Br)cc3)n3ncnc3N2)cc1 (centres undefined)	-4.6	53.0*
O=C(Nc1ccc(F)cc1F)C(C1CCCC1)N1CCN(C(=O)C2CC2)CC1 (centres undefined)	4.4	-2.1
N#CC1=C(S)NC(O)(c2ccccc2)C([n+]2ccc3ccccc3c2)C1c1ccncc1 (centres undefined)	0.0	38.0
OC(CN1CCOCC1)Cn1c2ccc(Br)cc2c2cc(Br)ccc21 (centres undefined)	-14.3	91.0*
COc1cc2c(cc1OC)C(COc1cccc(C(F)(F)F)c1)N(C(=O)C1CC1)CC2 (centres undefined)	-6.0	95.0*
O=C(NCc1cccc(F)c1)C1CCN(c2nn3c(=O)c4c(nc3s2)CCCC4)CC1	8.6	10.0
COc1cccc(N=Cc2ccc(O)c3c2OC(N)=C(C#N)C3c2ccccc2[N+](=O)[O-])c1 (centres undefined)	-4.5	95.0*
Cc1cccc(N2CCN(C(=O)CCC3CCN(c4cc(NC5CC5)ncn4)CC3)CC2)c1	-1.7	21.4
O=C(Nc1cc(-c2nc3ncccc3o2)ccc1Cl)c1ccc(Cl)cc1Cl	-1.3	1.7
CC1=C(C(=O)Nc2cccc(C(F)(F)F)c2)C(c2ccccc2Cl)C2=C(CCCC2=O)N1 (centres undefined)	-1.4	10.0
CN(C)c1ccc(C(NC(=O)Cc2ccccc2)c2ccc3cccnc3c2O)cc1 (centres undefined)	0.3	40.9
CC(=O)N1c2c(cc(Br)cc2S(=O)(=O)N2CCc3ccccc3C2)CC1C (centres undefined)	-2.6	58.0*
Cn1nc(COc2cccc(F)c2)c2c1CCN(C(=O)Nc1cccc(Cl)c1)C2	-2.9	14.0
O=C(Nc1cnc2ccccc2c1)N(c1ccccc1)c1ccccc1	-16.8	9.5
SMILES	Pf apPOL block	mHTT-CaM PPI inh
O=C(CCc1ccccc1)Nc1c2c(nn1-c1ccc(Cl)cc1)CS(=O)(=O)C2	-0.7	2.0
Cc1ccc(-c2csc(=Nc3ccccc3)n2CCCN(C)C)cc1	3.6	73.0*
COc1ccc(C(=O)Nc2c(N)nc(SCC(=O)NC3CCCC3)[nH]c2=O)cc1OC	-3.3	-9.3
O=[N+]([O-])c1ccc(CNc2ccc3c(c2)CCC3)s1	6.6	83.7*
COc1ccc(-c2csc(/C(C#N)=C/c3ccc(O)c(O)c3)n2)cc1OC	10.6	81.1*
Cc1cc(C)c2c(c1)[nH]c1nnc(SCC(=O)N3CCN(c4ccccc4)CC3)nc12	1.3	74.0*
COc1ccc(C=C2Oc3c(ccc4c3CN(Cc3ccccn3)CO4)C2=O)cc1OC	-18.3	-1.4
Cc1ccc(C)c(S(=O)(=O)N=C2C=C(Br)C(=O)c3ccccc32)c1	-6.7	46.0
CC(=O)Nc1ccc(NC(=O)c2ccc(Cl)cc2Cl)cc1	-8.0	-9.1
O=C(Nc1ccccc1Cl)c1ccc2snnc2c1	-100.2	4.6
CCOc1ncccc1C(=O)Nc1ccc(Cl)cc1	-4.0	-12.0
O=C1C(Br)=CC(=NS(=O)(=O)c2ccccc2)C=C1Br	-1.5	100.0*
O=C(/C=C/c1ccccc1)O/N=C1\CCCc2oc3c(c21)CCCC3	-4.7	i
C=C1CCN([C@@H](CC(C)C)C(=O)NCc2ccc(OC)cc2)S(=O)(=O)c2ccccc21	-3.3	-5.8
Cc1cc2c(cc1C)NC(c1ccc(Cl)c(F)c1)C1=C(CC(C)(C)CC1=O)N2 (centres undefined)	5.5	59.0*
CCc1ccc(C(=O)N2CCC3(C2)C(=O)Nc2ccccc23)cc1 (centres undefined)	-5.3	42.5
COc1cc(OC)cc(N2CCN(Cc3ccccc3)C(C)C2=O)c1 (centres undefined)	2.2	49.2
Cn1nc(-c2ccncc2)nc2c(=O)n(C)c(=O)nc1-2	8.6	2.0
CC(=O)Nc1ccc(NC2=CC(=NS(=O)(=O)c3ccccc3)c3ccccc3C2=O)cc1	-1.6	71.0*
COc1cccc(NC(=O)c2ccc(Br)o2)c1	-11.3	-5.0
COc1ccccc1N=Cc1cc(OC)c(OCc2ccccc2)cc1[N+](=O)[O-]	-12.5	95.0*
Cc1ccc(N2NC(=O)/C(=C\c3ccc(Br)cc3)C2=O)cc1C	28.2	4.0
O=C1C=CC(=NS(=O)(=O)c2ccc(Br)cc2)C=C1	-5.5	24.0
CC(C)C(=O)Nc1c2c(nn1-c1ccc(Oc3ccccc3)cc1)CSC2	5.3	65.0*
OC(CNCCOc1ccccc1)Cn1c2ccccc2c2ccccc21 (centres undefined)	.	85.1*
SMILES	Pf apPOL block	mHTT-CaM PPI inh
Cc1ccccc1C(=O)N1CCCN(Cc2nc(-c3ccc(Cl)cc3)no2)CC1	-0.8	23.0
CCC(=O)NC(C)C(=O)N1CCN(c2ccccn2)CC1 (centres undefined)	3.6	-2.6
COc1ccc(-n2nc3c(c2NC(=O)/C=C/c2ccco2)CSC3)cc1	-9.2	77.0*
Cc1ccc(CNC(=O)Cc2cn(C)c3ncccc23)cc1	1.5	-15.0
O=C(CSc1ncn[nH]1)n1c2c(c3ccccc31)CCCC2	5.0	57.0*
COc1ccc([N+](=O)[O-])cc1NCc1ccccc1F	-1.2	-46.5
CC(=O)Nc1ccc(-c2noc(C3CCN(C(=O)c4ccc(F)c(F)c4)CC3)n2)cc1	-1.5	0.4
Cc1[nH]c2ccccc2c1C(C[N+](=O)[O-])c1ccc2c(c1)OCO2 (centres undefined)	4.1	75.0*
Cc1ccc(CC(=O)N2CCC(c3nc(C(=O)N4CCCCC4)c(C)o3)CC2)cc1	0.3	19.4
COc1ccc(C2=CC(c3cccc(OC)c3OC)n3ncnc3N2)cc1 (centres undefined)	-6.4	-2.0
COc1ccc(/C=C2/C(=N)N3N=C(C(C)C)SC3=NC2=O)cc1	-17.8	3.0
C=CCNc1nc(-c2ccncc2)cs1	-3.5	-0.9
CC(=O)NC(c1ccccc1Cl)c1ccc2cccnc2c1O (centres undefined)	-6.5	100.0*
COC(=O)c1ccc(NC(=O)C(=O)NCCc2c[nH]c3ccccc23)cc1	-2.7	11.1
CC1=C(C(=O)Nc2ccc(F)c(F)c2)C(c2ccccc2F)NC(=O)N1 (centres undefined)	-3.1	-0.6
Cc1nn(C2CCS(=O)(=O)C2)c(C)c1N1CCN(C(=O)c2cc3ccccc3[nH]2)CC1 (centres undefined)	-19.2	54.0*
